# Source: PubChem BioAssay (Buhrlage Lab, Dana-Farber Cancer Institute and Novartis Institutes for BioMedical Research (Cambridge, Mass))
# Compounds with a hit are over-represented: about 9.2% of the library has one in this group of screens.
# USP10 inh – inhibitors of human USP10 deubiquitinase. Ubiquitin carboxyl-terminal hydrolase 10 (Homo sapiens), Q14694. purified USP10, Ub-rhodamine fluorescence, 60 min. inhibition, % at 20 µM. 47,000 tested, 1.1% active
# USP17 block – inhibitors of human USP17 deubiquitinase. inhibition, % at 50 µM. purified USP17, Ub-rhodamine cleavage fluorescence, 3 h. 47,000 tested, 6.5% active
# OTUD3 block – inhibitors of human OTUD3 deubiquitinase. purified OTUD3, Ub-rhodamine fluorescence, 2 h. inhibition, % at 25 µM. 47,000 tested, 0.7% active
# UCHL1 inh – inhibitors of human UCHL1 deubiquitinase. Ubiquitin carboxyl-terminal hydrolase isozyme L1 (Homo sapiens), P09936. purified UCHL1, Ub-rhodamine cleavage fluorescence. inhibition, % at 20 µM. 47,000 tested, 0.2% active. AID 1645859, 2021
# USP7 block – inhibitors of human USP7 deubiquitinase; purified USP7, Ub-rhodamine cleavage fluorescence; inhibition, % at 20 µM; 47,000 tested, 0.3% active; AID 1645854, 2021
# USP8 block – inhibitors of human USP8 deubiquitinase | Ubiquitin carboxyl-terminal hydrolase 8 (Homo sapiens), P40818 | purified USP8, Ub-rhodamine cleavage fluorescence, 30 min | inhibition, % at 20 µM | 47,000 tested, 4.2% active | AID 1645853, 2021
# Target sequence (P40818 whole entry, looked up): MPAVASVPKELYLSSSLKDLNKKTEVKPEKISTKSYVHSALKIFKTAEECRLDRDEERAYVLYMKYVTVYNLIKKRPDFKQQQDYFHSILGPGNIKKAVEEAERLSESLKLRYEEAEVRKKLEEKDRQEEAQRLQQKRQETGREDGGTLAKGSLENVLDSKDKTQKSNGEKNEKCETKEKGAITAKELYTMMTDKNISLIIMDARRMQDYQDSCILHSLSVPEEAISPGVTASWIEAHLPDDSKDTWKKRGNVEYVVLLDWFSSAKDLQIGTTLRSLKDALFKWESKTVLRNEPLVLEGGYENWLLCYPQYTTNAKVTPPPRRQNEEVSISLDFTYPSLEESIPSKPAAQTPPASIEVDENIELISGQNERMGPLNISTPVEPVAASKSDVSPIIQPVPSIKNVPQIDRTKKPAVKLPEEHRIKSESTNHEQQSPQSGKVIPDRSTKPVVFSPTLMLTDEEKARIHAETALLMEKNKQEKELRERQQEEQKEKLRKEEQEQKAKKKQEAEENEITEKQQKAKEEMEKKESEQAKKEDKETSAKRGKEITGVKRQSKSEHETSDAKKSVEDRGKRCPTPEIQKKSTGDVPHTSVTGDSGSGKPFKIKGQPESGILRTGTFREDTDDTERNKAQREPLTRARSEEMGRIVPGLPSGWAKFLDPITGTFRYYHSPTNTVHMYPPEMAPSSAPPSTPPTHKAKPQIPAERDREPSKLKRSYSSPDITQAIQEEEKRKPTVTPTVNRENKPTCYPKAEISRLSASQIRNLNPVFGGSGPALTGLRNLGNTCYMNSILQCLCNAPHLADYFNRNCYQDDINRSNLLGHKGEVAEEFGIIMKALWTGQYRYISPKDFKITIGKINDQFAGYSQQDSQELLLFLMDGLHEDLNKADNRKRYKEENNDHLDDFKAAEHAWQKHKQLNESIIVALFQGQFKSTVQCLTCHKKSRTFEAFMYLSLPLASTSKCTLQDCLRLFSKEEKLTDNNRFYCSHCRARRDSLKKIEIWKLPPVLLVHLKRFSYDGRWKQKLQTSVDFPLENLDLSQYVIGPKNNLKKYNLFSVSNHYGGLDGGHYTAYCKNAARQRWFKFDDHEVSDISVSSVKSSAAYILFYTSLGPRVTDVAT
# An asterisk follows results filed as active; x = not tested or not shown. No stated cut-off is given here; in the data, active means inhibition above about 30%; inactive means the rest.
SMILES,USP10 inh,USP17 block,OTUD3 block,UCHL1 inh,USP7 block,USP8 block
O=C(/C=C/c1cccc([N+](=O)[O-])c1)Nc1nc2n(n1)C(c1ccccc1)CC(=O)N2 (configuration not stated),25,19,22,5,10,-50
O=C(Nc1cccc(-c2nc3cnccc3o2)c1)c1ccccc1F,2,44*,-1,-4,-1,-1
c1ccc(-c2cc3c(NCc4cccnc4)ncnc3s2)cc1,-4,5,-9,1,-4,-8
O=C(Cn1c(=O)n(Cc2ccc(F)cc2)c(=O)c2ncccc21)Nc1ccccc1,0,24,5,4,-13,14
CC(C)c1ccc(C2c3[nH]c4ccccc4c3C[C@H]3C(=O)N(c4ccccc4C(=O)NC4CCCCC4)C(=O)N23)cc1 (some centres not stated),-6,-85,-30,-20,-15,-49
COc1cccc(NC(=O)C2C3C=CC4(O3)C2C(=O)N(CCc2ccccc2Cl)C4C(=O)NC2CCCCC2)c1 (configuration not stated),-1,39*,32*,-2,-25,4
CCOC(=O)N1CCN(S(=O)(=O)c2ccc(F)c(C(=O)Nc3ccccc3Cl)c2)CC1,0,2,6,0,5,3
O=S(=O)(c1ccccc1)N1CCN(c2ccc(-c3cccnc3)nn2)CC1,1,49*,-7,0,0,-172
O=S(=O)(c1ccccc1)N1CCN(c2cc(-c3cccnc3)[nH]n2)CC1,0,28,6,0,-2,-23
O=C(c1[nH]nc2c1COc1ccccc1-2)N1CCN(c2ccccn2)CC1,27,-14,6,4,10,50*
COc1ccc(C(CC(=O)Nc2ccc(Cl)cc2F)NC(=O)C(F)(F)F)cc1 (configuration not stated),6,31*,2,-1,4,1
Cc1ccc(S(=O)(=O)N2CCC3(CC2)NC(=O)c2ccccc2N3)cc1C,1,58*,-1,3,5,7
CCOc1ccc(NC(=O)CSc2nnc(Cc3cccc4ccccc34)n2C)cc1,-1,65*,7,1,-7,-5
CCC(=O)Nc1ccccc1-c1nc2ccccc2n(CC(=O)Nc2cc(OC)ccc2OC)c1=O,1,45*,19,4,-2,11
CN1CCc2cc(C(CNC(=O)COc3ccccc3)N3CCOCC3)ccc21 (configuration not stated),3,4,2,1,1,-1
O=C(Cc1cc(-c2ccc(Cl)cc2)on1)NCCc1ccccc1,-3,-6,-1,-3,2,53*
CCn1cc(C(=O)NCc2ccc(SC)cc2)c(=O)c2ccc(C)nc21,-2,6,6,-10,-7,-5
O=C(c1ccncc1)N1CCC2(CC1)CC1(CO2)Nc2ccccc2-n2cccc21 (configuration not stated),0,38*,-9,0,-4,71*
Cn1ccc(-c2nc3ccccc3[nH]2)n1,3,11,-2,0,-1,30*
Cc1nc(NC(=O)c2ccc(F)cc2)nc2cc3c(cc12)OCO3,-5,36*,0,1,3,12
COCCCn1c(C(=O)N2CCC(C)CC2)cc2c(=O)n3cccc(C)c3nc21,-1,1,0,-2,-8,12
O=C(O)c1csc(-c2ccc3c(c2)CCO3)n1,3,1,0,0,1,1
O=C(CSc1ccc2nnc(-c3cccc(F)c3)n2n1)N1CCCc2ccccc21,11,63*,40*,3,21,38*
CC1CCc2c(sc3ncnc(NC4CCN(CC(N)=O)CC4)c23)C1 (configuration not stated),-9,-194,-214,-152,-152,-370
Cc1cccc(NC(=O)c2c(-c3c(F)cccc3Cl)noc2C)n1,0,-1,1,0,1,0
SMILES,USP10 inh,USP17 block,OTUD3 block,UCHL1 inh,USP7 block,USP8 block
O=C(Cn1c(=O)[nH]c2c(-c3ccccc3)c[nH]c2c1=O)NCc1ccc(Cl)cc1,2,-10,-7,0,9,32*
Cn1c(SCC(=O)NCc2ccccc2)nnc1-c1cc2ccccc2o1,5,18,11,4,-2,30*
CCCOC(=O)c1cc(NC(=O)c2cccnc2)ccc1N1CCOCC1,-2,5,6,1,3,17
CC(=O)O[C@@H]1OC(=O)[C@](C)(C(C)=O)[C@@H]1C,7,39*,17,8,13,6
Cc1n[nH]c(C)c1N1C(=O)c2cccc3c(N4CCOCC4)ccc(c23)C1=O,-4,-129,-163,-152,-136,-281
COCC(=O)N1CCC2(CC1)OC(C(=O)Nc1ccncc1)Cn1ccnc12 (configuration not stated),-9,-42,-28,-5,-5,-48
COc1cc(O)c2c(c1O)C(=O)c1cc(C)ncc1C2=O,0,43*,-17,1,-4,-8
CCCCCCCCCCCC1=C(O)C(=O)C=C(O)C1=O,80*,100*,94*,8,50*,60*
O=c1[nH]ccn2nc3c(c12)CCc1ccccc1-3,-3,36*,5,3,5,-6
CC(=O)Nc1cccc(N2CC(C(=O)Nc3ccc(C)cn3)CC2=O)c1 (configuration not stated),-1,0,-10,-1,4,5
CC(=O)N1CCCCCC1C1CCN(c2ncccc2[N+](=O)[O-])CC1 (configuration not stated),-4,-18,9,2,-7,-76
O=C(Cn1ccc2ccc(N3CCOCC3)nc21)NCc1ccc(F)cc1F,-5,-82,-100,-13,-67,-75
O=C1C=C(O)c2c(O)cccc2C1=O,14,92*,14,23,-114,79*
COC(=O)C1(Cc2ccc(O)cc2)OC(=O)C(O)=C1c1ccc(O)cc1 (configuration not stated),-10,85*,78*,37*,-54,-8
COc1cc2c(cc1OC)CN(C(=O)CCS(=O)(=O)c1ccc(Cl)cc1)CC2,-2,32*,-20,0,-3,76*
O=C(Nc1ccc2nc(CCc3ccccc3)[nH]c2c1)c1ccncc1,-3,5,5,1,6,0
CNc1nc(C2CCN(C(C)=O)C2)nc2c1CN(Cc1ccc3ncccc3c1)CC2 (configuration not stated),-5,1,1,-2,-2,8
COc1cccc(NC(=O)c2c(O)c3ccccc3n(CC(C)C)c2=O)c1,3,15,-11,-1,2,85*
